According to PubChem BioAssay AID1945 (The Scripps Research Institute Molecular Screening Center, 2009):
Screen size: about 1,600 compounds; about 65 (4%) were called active. Cut-off read from the data, not from the text of the source: active = inhibition above about 37%; inactive = the rest. Only a sample is shown.

Assay: DNA intercalator displacement agents – biochemical, FID fluorescence, triplicate, artefact control for HCV NS3 helicase inhibitor project (AID 1945);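 note: 0% = vehicle and 100% = reference compound; higher means more displacement of ethidium bromide from the DNA hairpin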
Details: DNA fluorescent intercalator displacement, at 7.9 µM, hits give high values

Compound	inhibition
Cc1ccc(C(CC(=O)O)Nc2nc(N3CCCCC3)nc(N3CCCCC3)n2)cc1 (stereo not given)	-62.5% (inactive)
COc1ccc(/C=C(\NC(=O)c2ccc(OCC(C)C)cc2)C(=O)OCc2ccco2)cc1	-43.9% (inactive)
Cc1ccccc1Nc1nnc(SCC(=O)c2cc3ccccc3o2)s1	-3.69% (inactive)
Cc1ccc(C2=N/C(=C\c3ccc(OS(=O)(=O)c4ccc(C)cc4)cc3)C(=O)O2)cc1	-12.6% (inactive)
CC(C)c1ccc(C2C(C(=O)c3ccco3)=C(O)C(=O)N2CC2CCCO2)cc1 (stereo not given)	-21.9% (inactive)
Cc1cc(N2C(=O)C(O)=C(C(=O)c3ccc(C)o3)C2c2ccc(OCc3ccccc3)cc2)no1 (stereo not given)	-15.8% (inactive)
Cc1ccc(C(=O)O)cc1-c1ccc(/C=C2\SC(=O)N(CC(=O)Nc3ccc4c(c3)OCO4)C2=O)o1	1% (inactive)
COc1cc(C2C(C(=O)c3ccco3)=C(O)C(=O)N2c2cc(C)on2)ccc1OCc1ccccc1 (stereo not given)	-1.69% (inactive)
CN(C)c1ccc(N/C=C/C(=O)C(F)(F)F)cc1	17.8% (inactive)
NS(=O)(=O)c1ccc(-c2ccc(/C=C3\SC(=O)NC3=O)o2)cc1	1.16% (inactive)
Cc1ccc(C)c(-n2c(SCC(=O)O)nc3sc4c(c3c2=O)CCCC4)c1	-27.8% (inactive)
Cc1ccc(SC(CC(=O)c2ccc(C(C)(C)C)cc2)C(=O)O)cc1 (stereo not given)	-10.2% (inactive)
Fc1ccc(-c2ccc(-c3nn4c(-c5ccco5)nnc4s3)o2)cc1	-13.2% (inactive)
Cc1nn2c(c1-c1ccccc1)N=C(c1ccco1)CC2c1ccccc1 (stereo not given)	-5.96% (inactive)
CC(=O)C1=C(O)C(=O)N(c2ccc(Br)cc2)C1c1ccc([N+](=O)[O-])cc1 (stereo not given)	-11.1% (inactive)
O=c1c2c(-c3ccccc3)ccnc2[nH]n1-c1ccccc1	1.8% (inactive)
O=c1nc2s/c(=C\c3ccco3)c(=O)n2nc1Cc1ccccc1	7.7% (inactive)
COc1cc(/C=C2/C(=O)NN(c3cccc(Cl)c3)C2=O)cc(Br)c1O	8.6% (inactive)
COc1cc(C2CC(=O)N3CN(Cc4ccccc4)CSC3=C2C#N)ccc1OCc1ccccc1 (stereo not given)	-15.9% (inactive)
O=C(CCl)NNc1cccc(Cl)n1	11.2% (inactive)
Cc1cc(C)c2nc(-c3ccco3)cc(C(=O)O)c2c1	-5.42% (inactive)
Clc1ccccc1CSc1nnc(-c2ccco2)c(-c2ccco2)n1	72.2% (active)
COc1ccc(/C=C2\SC(=S)N(CCC(=O)Nc3cccc(C(=O)O)c3)C2=O)cc1OC	15.4% (inactive)
O=C1N/C(=C/c2cccn2-c2ccccc2)C(=O)N1c1cccc(Cl)c1	12.2% (inactive)
CCOc1ccc(C(C(=O)NCCOC)N(CCOC)C(=O)CCC(=O)Nc2ccccn2)cc1 (stereo not given)	-24.9% (inactive)

Compound	inhibition
COc1ccccc1N1CCN(C(=O)CCS(=O)(=O)c2ccc3c(c2)NC(=O)C(C)S3)CC1 (stereo not given)	-36.4% (inactive)
CNS(=O)(=O)c1cccc(C(=O)NC2CCCc3ccccc32)c1 (stereo not given)	-7.17% (inactive)
CCC1C/C(=C/c2cccs2)C(=O)/C(=C/c2cccs2)C1 (stereo not given)	-0.49% (inactive)
COc1ccc(C)cc1-n1nnnc1SCC(=O)c1cc(C)n(Cc2ccco2)c1C	-39% (inactive)
COc1ccc(OCC(=O)Nc2nnc(-c3ccco3)s2)cc1	-1.45% (inactive)
COc1ccccc1C1/C(=C(/O)c2ccc(OC(C)C)cc2)C(=O)C(=O)N1c1cc(C)on1 (stereo not given)	-26.4% (inactive)
CCN(CC)CCOc1ccc2c(c1)C(=NNC(=O)c1ccccn1)c1cc(OCCN(CC)CC)ccc1-2	94.3% (active)
CC(C)c1ccc(Nc2nnc(SCC(=O)c3nnc(-c4ccccc4)o3)s2)cc1	8.51% (inactive)
COc1ccc(NC(=O)CSc2ccc(-c3ccco3)nn2)c(OC)c1	0.58% (inactive)
O=C(c1cccc(-n2cccc2)c1)N1CCN(S(=O)(=O)c2ccc(F)cc2)CC1	-4.45% (inactive)
O=c1[nH]c(/C=C\c2cccc(C(F)(F)F)c2)nc(O)c1[N+](=O)[O-]	-2.48% (inactive)
O=C(N/N=C/c1ccco1)c1csc2c1CCCC2	-7.05% (inactive)
S=C(NCCc1ccccc1)N1CCCCC1	-0.28% (inactive)
COc1ccc(/C=C/C(=O)c2cc(Br)ccc(=O)c2O)cc1	16.2% (inactive)
CCOC(=O)c1c(-c2ccccc2)oc2cc(Br)c(O)c(C=O)c12	85% (active)
Cc1ccc(/C=C/C(=O)Nc2ccc([N+](=O)[O-])c(NC(=O)/C=C/c3ccc(C)o3)c2)o1	33.4% (inactive)
N#C/C=C(/c1ccc(F)cc1)N1CCOCC1	14% (inactive)
Cc1cccc(NC(=O)c2sc3nc4c(c(-c5ccco5)c3c2N)CCC4)c1	-11.3% (inactive)
Cc1ccc(-c2nn(-c3ccccc3)cc2/C=C2\SC(=S)N(CCCCCC(=O)O)C2=O)o1	9.08% (inactive)
CC1=NN(c2ccc(Cl)c(C(=O)O)c2)C(=O)/C1=C/c1ccc(-c2ccccc2[N+](=O)[O-])o1	15.8% (inactive)
O=[N+]([O-])c1cc(Cl)cc(/C=N/NC(=S)Nc2cc(S(=O)(=O)N3CCOCC3)ccc2Cl)c1O	-2.03% (inactive)
Cc1ccc(S(=O)(=O)NCCC(c2ccccc2)c2ccccc2)cc1C(=O)O	-24.5% (inactive)
O=C(CCCN1C(=O)/C(=C\c2ccco2)SC1=S)Nc1cccc2ccccc12	6.79% (inactive)
Cc1ccc(C2Nc3cccc4cccc(c34)N2)cc1	17.1% (inactive)
CCOC(=O)c1ccccc1N1C(=O)C2Sc3[nH]c(=O)sc3C(/C=C/c3ccccc3)C2C1=O (stereo not given)	-46.6% (inactive)

Compound	inhibition
Nc1ccc2nc3c(=O)[nH]c(=S)[nH]c3nc2c1	-8.12% (inactive)
O=C(N/N=C/c1ccc([N+](=O)[O-])o1)c1cn(-c2ccccc2)nc1-c1ccc(F)cc1	10.7% (inactive)
COCCNC(=O)Nc1ccc2nc(-c3ccco3)c(-c3ccco3)nc2c1	18.2% (inactive)
CCOc1ccc(C2C3=C(CCCC3=O)N(CC(=O)O)C3=C2C(=O)CCC3)cc1	7.44% (inactive)
CC(=O)Nc1ccc(Nc2c3ccccc3nc3ccccc23)cc1	79.8% (active)
CC(Oc1ccccc1)C(=O)Nc1oc(-c2ccco2)c(-c2ccco2)c1C#N (stereo not given)	13.9% (inactive)
CSc1c(SCc2ccccc2)cnn(Cc2ccccc2)c1=O	-16.1% (inactive)
O=C1C=CC(=O)N1c1ccc(N2CCCCC2)cc1	17% (inactive)
CCOC(=O)C1=C(O)/C(=C/c2cc(C)n(-c3ccccc3)c2C)N=C1C	-10.6% (inactive)
Cc1cc(O)c(C(=O)/C=C/c2c(F)c(F)c(F)c(F)c2F)c(=O)o1	3.73% (inactive)
CS(=O)(=O)c1ccc2c(c1)SC1=NC(=O)/C(=C/c3ccco3)C(=N)N12	-2.29% (inactive)
O=C1NN(c2ccccc2)C(=O)/C1=C/c1ccc(-c2cccc(C(=O)O)c2)o1	-0.74% (inactive)
Cc1[nH]n(C(N)=S)c(=O)c1N=Nc1ccc(Cl)cc1Cl	-8.84% (inactive)
CCOC(=O)c1nnn(-c2nc(OC)nc(N(C)C)n2)c1-c1ccccc1	-39.7% (inactive)
CCSc1nsc(NC(=O)Nc2cccc(C(C)=O)c2)n1	8.36% (inactive)
Cc1ccc(OCC(=O)c2cc(C)n(Cc3ccco3)c2C)c([N+](=O)[O-])n1	-9.01% (inactive)
COc1cccc(C(=O)CC(=O)C(=O)Nc2ccc([N+](=O)[O-])cc2C)c1	2.14% (inactive)
Cc1occc1C(=O)N/N=C/c1ccc(-c2cccc([N+](=O)[O-])c2)o1	1.25% (inactive)
c1ccc(CSc2nnc(-c3ccco3)c(-c3ccco3)n2)cc1	32.8% (inactive)
CC(=O)Oc1cccc(N2C(=O)CC(Nc3ccc(N4CCOCC4)cc3)C2=O)c1 (stereo not given)	-9.25% (inactive)
COc1cccc(CNC(=O)c2nnn(CC(=O)Nc3cc(Cl)ccc3C)c2N)c1	9.61% (inactive)
CS/C(=C\C(=O)c1ccco1)Nc1ccccc1Cl	-4.94% (inactive)
COC(=O)COc1ccc2c(c1C)O/C(=C\c1ccco1)C2=O	-11.8% (inactive)
Cc1ccc(S(=O)(=O)N/N=C\c2cc3c(cc2[N+](=O)[O-])OCO3)cc1	14.6% (inactive)
Brc1ccccc1C1Nc2cccc3cccc(c23)N1	12.8% (inactive)
